Shown are actives, neighbours in structure and some others; about 2.3% of the full set was active somewhere.
DNA FID counter = displaces DNA intercalator in HCV helicase counter-screen; DNA fluorescent intercalator displacement, fluorescence; inhibition, % at 7.9 µM; AID 1845; actives 0.17% (n = 290,000); in the data active means inhibition above about 37%;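 further: higher means more ethidium bromide displaced from hairpin DNA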
Rce1 inh = inhibitors of yeast Ras-converting enzyme; yeast membranes, quenched prenylated peptide cleavage fluorescence; Q03530; actives 0.27% (n = 290,000); calls only;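 active means fall in fluorescence gain of 50% or more versus controls, with final raw signal at or below 3038400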
Target sequence (Q03530 whole entry, looked up): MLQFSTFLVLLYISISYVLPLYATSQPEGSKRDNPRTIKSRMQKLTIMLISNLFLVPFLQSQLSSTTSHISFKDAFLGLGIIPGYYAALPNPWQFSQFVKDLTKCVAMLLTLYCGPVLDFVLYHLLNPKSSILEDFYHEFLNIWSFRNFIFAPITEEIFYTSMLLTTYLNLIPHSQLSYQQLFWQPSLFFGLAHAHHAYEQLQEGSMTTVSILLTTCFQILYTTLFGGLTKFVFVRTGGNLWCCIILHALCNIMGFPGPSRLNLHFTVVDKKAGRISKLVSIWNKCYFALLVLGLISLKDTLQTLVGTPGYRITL
Kir21 block = inhibitors of mouse Kir2.1 inward-rectifier potassium channel; P35561; HEK293-Kir2.1, FluxOR thallium flux fluorescence; hits give low values; AID 1672; actives 0.85% (n = 310,000); B-score at 10 µM;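 active means fluorescence ratio B-score at or below minus 3 SD of library scores, with starting-brightness B-score within 2 SD, cut at about -4.2 in these data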;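 further: channel flux triggered by added potassium and thallium sulfate stimulus; B-score of peak minus minimum fluorescence over baseline after thallium stimulus; more negative B-score means stronger Kir2.1 block with less thallium influx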
PfM18AAP inh-1 = PfM18AAP enzyme inhibition. recombinant PfM18AAP, H-Glu-NHMec fluorogenic cleavage. inhibition, % at 7.35 µM. actives 1.2% (n = 290,000). AID 1822;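 active means inhibition above the campaign mean inhibition over all tested compounds plus 3 SD, cut at about 28% in these data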
PfM18AAP inh-2 = confirmation of Plasmodium falciparum M18 aspartyl aminopeptidase inhibitors | shares compounds with PfM18AAP inh-1 | recombinant PfM18AAP, H-Glu-NHMec fluorogenic cleavage | inhibition, % at 7.35 µM | actives 28% (n = 2,400);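 active means mean inhibition over replicate wells above the hit cutoff set for the earlier primary screen, cut at about 29% in these data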
CTSL1 counter = Cathepsin L (human) inhibition, confirmation. shares compounds with PfM18AAP inh-1. purified cathepsin L1, Z-Leu-Arg-MCA fluorescence. inhibition, % at 5.96 µM. 2,400 tested, under 10 active. AID 2178;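 active means average inhibition across replicates above the hit cutoff set in the earlier primary screen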
Target sequence (P07711 whole entry, looked up): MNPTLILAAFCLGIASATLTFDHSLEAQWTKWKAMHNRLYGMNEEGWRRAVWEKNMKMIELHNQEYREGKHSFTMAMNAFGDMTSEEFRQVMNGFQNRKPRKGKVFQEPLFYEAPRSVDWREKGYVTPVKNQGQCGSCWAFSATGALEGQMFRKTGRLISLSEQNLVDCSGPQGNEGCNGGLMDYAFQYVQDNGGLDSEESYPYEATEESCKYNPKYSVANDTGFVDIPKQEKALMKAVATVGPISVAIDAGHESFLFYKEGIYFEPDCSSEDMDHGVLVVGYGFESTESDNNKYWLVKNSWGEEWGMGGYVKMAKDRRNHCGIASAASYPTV
A number is an active result; 0 = inactive; - = not tested or not shown.

SMILES | DNA FID counter | Rce1 inh | Kir21 block | PfM18AAP inh-1 | PfM18AAP inh-2 | CTSL1 counter
O=C(CNC(=O)c1ccccc1)NCC(=O)OCC(=O)c1ccc([N+](=O)[O-])cc1 | 0 | 0 | 0 | 40 | 0 | 0
CS(=O)(=O)N1CC(C(=O)O)Oc2ccc(CC(=O)O)cc21 (configuration not stated) | 0 | 0 | 0 | 0 | - | -
CNC(=S)NNc1nc(N2CCOCC2)nc(N2CCOCC2)n1 | 0 | 0 | 0 | 41 | 0 | 0
COc1ccc(CCC(=O)NCCNC(=O)CCc2ccc(OC)cc2)cc1 | 0 | 0 | 0 | 0 | - | -
Cc1ccccc1C(=O)Nn1cnnc1 | 0 | 0 | 0 | 33 | 0 | 0
CC(C)(C)C(=O)C(Oc1cccc2nonc12)n1cncn1 (configuration not stated) | 0 | 0 | 0 | 50 | 0 | 0
Cc1nnc(N/N=C\c2ccc(-c3cccc(C(=O)O)c3)o2)n1N | 0 | 0 | 0 | 51 | 0 | 0
O=C(NCCc1ccc(F)cc1)C(=O)NCC1CCCN1S(=O)(=O)c1cccs1 (configuration not stated) | - | 0 | 0 | - | - | -
Cc1ccc(CNc2nc(C)c(C(=O)N(C)C)s2)cc1 | 0 | - | 0 | 0 | - | -
CCCCN(C)CCCNC(=O)CN1C(=O)COc2ccc(S(=O)(=O)N3CCOCC3)cc21 | 0 | 0 | 0 | 0 | - | -
O=C(Nc1ccccc1Cl)c1cc(=O)c2ccccc2o1 | 0 | 0 | 0 | 0 | - | -
CCC(=O)Nc1nc(-c2ccccc2)ns1 | 0 | 0 | 0 | 0 | - | -
Cc1n[nH]c(=S)n(NC(=O)CC(=O)Nn2c(=S)[nH]nc(C)c2=O)c1=O | 0 | 0 | 0 | 42 | 0 | 0
COC(=O)C1(CC2CC(c3ccc(Cl)cc3)=NO2)CCN(C(=O)OC(C)(C)C)CC1 (configuration not stated) | - | 0 | 0 | - | - | -
CC(C)c1cc2c(c(O)c1O)[C@@]13CCCC(C)(C)C1CC2OC3=O (some centres not stated) | 0 | 0 | 0 | 68 | 48 | 0
CN1CCN(C(=S)C(=O)Nc2ccc(Br)cc2)CC1 | 0 | - | 0 | 55 | 0 | 0
COc1cc(/C=N/n2c(-c3ccccc3)n[nH]c2=S)cc(OC)c1O | 0 | 0 | 0 | 32 | 0 | 0
COc1ccccc1/C=C1\SC(=S)N(CC(=O)NC2CCS(=O)(=O)C2)C1=O (configuration not stated) | 0 | 0 | 0 | 0 | - | -
Cc1cc(NC(=O)CSc2ncn[nH]2)no1 | 0 | 0 | 0 | 0 | - | -
Cn1c2c(c(=O)c3ccccc31)CCCC2 | 0 | 0 | 0 | 0 | - | -
O=C(Nc1ccccc1F)c1ccc(C(=O)c2ccccc2)cc1 | 0 | 0 | 0 | 0 | - | -
CN(C)c1ccc(N=Cc2cccn2C)cc1 | 0 | 0 | 0 | 58 | 0 | 0
CCC(NC(=O)CCc1c(C)c2cc3c(-c4ccccc4)coc3cc2oc1=O)C(=O)O (configuration not stated) | 0 | 0 | 0 | 0 | - | -
COc1cc(OC)c(-c2c3cc(O)c(=O)cc-3oc3cc(O)c(O)cc23)cc1OC | 0 | - | - | 44 | 0 | 0
CCCCOc1ccccc1/C=N/NC(=O)CC#N | 0 | 0 | 0 | 38 | 0 | 0
SMILES | DNA FID counter | Rce1 inh | Kir21 block | PfM18AAP inh-1 | PfM18AAP inh-2 | CTSL1 counter
CCN(CC)CC(O)COC(c1ccccc1)c1ccccc1 (configuration not stated) | 0 | 0 | 0 | 0 | - | -
CCc1nnc(N/N=C/c2ccc(N3CCC(C)CC3)c([N+](=O)[O-])c2)n1N | 0 | 0 | 0 | 48 | 0 | 0
N#Cc1c(-c2ccccc2)nc(SCC(=O)Nc2ccc(OC(F)(F)Cl)cc2)[nH]c1=O | 0 | 0 | 0 | 0 | - | -
COCCN(C(=O)COC(=O)c1ccccc1NCc1ccco1)c1c(N)n(Cc2ccccc2)c(=O)[nH]c1=O | - | 0 | 0 | - | - | -
NS(=O)(=O)c1cccc(NC(=O)c2ccno2)c1 | 0 | 0 | 0 | 0 | - | -
O=c1c2cc3c(=O)n(-c4ccccc4O)c(=O)c3cc2c(=O)n1-c1ccccc1O | 0 | 0 | 0 | 41 | 0 | 0
C/C(=N\NC(=O)c1c(Cl)cnn1C)c1ccc(NC(=O)c2ccc(Br)o2)cc1 | 0 | 0 | 0 | 0 | - | -
COc1ccc(C)cc1NC(=O)NNC(=O)c1ccoc1C | 0 | 0 | 0 | 47 | 0 | 0
Cc1nc2ccccn2c1C(=O)N/N=C/c1ccccc1[N+](=O)[O-] | 0 | 0 | 0 | 0 | - | -
Cc1ccc(NC(=O)/C=C/C(=O)O)c(NC(=O)c2ccccc2)c1 | 0 | 0 | 0 | 0 | - | -
Cc1c(O)cc2n(c1=O)-c1ccccc1C2(C)C | 0 | - | 0 | 0 | - | -
Oc1ccc(C2=Nn3c(nnc3-c3ccco3)SC2)cc1O | 0 | 0 | 0 | 75 | 60 | 0
CCC(C)n1c(SCC(=O)NC2CCS(=O)(=O)C2)nc2ccccc2c1=O (configuration not stated) | - | 0 | 0 | - | - | -
COc1ccc(C2CC(=O)N3CN(c4ccccc4F)CSC3=C2C#N)cc1OC (configuration not stated) | 0 | 0 | 0 | 0 | - | -
CC(/C=N/N1C(=O)CSC1=S)=C\c1ccccc1 | 0 | 0 | 0 | 42 | 0 | 0
CNc1ccccc1C(=O)OC(C)C(=O)Nc1ccc(Cl)cn1 (configuration not stated) | 0 | 0 | 0 | 0 | - | -
CC(O)CNc1ccc([N+](=O)[O-])cc1S(=O)(=O)N1CCOCC1 (configuration not stated) | 0 | 0 | 0 | 0 | - | -
COc1cccc2c(SCC(=O)N/N=C/c3ccc(O)c(O)c3)cc(C)nc12 | 0 | - | 0 | 66 | 63 | 0
O=C1CC(=O)N(CCc2ccccc2)C(=O)N1CCc1ccccc1 | 0 | 0 | 0 | 0 | - | -
C[n+]1cccc(C(=O)NNC(=O)C23CC4CC(CC(C4)C2)C3)c1 | 0 | 0 | 0 | 0 | - | -
Cc1cc(NC(=O)C(C)Oc2ccccc2)no1 (configuration not stated) | 0 | 0 | 0 | 0 | - | -
CCN(CC)c1ccc2c(c1)OC(N)=C(C#N)C2c1cccnc1 (configuration not stated) | 0 | 0 | 0 | 45 | 0 | 0
CC(=O)c1ccc(-n2nncc2-c2ccc([N+](=O)[O-])cc2)cc1 | 0 | 0 | 0 | 0 | - | -
CCN1/C(=C/C(=O)c2ccco2)Sc2ccccc21 | 0 | 0 | 0 | 46 | 0 | 0
CNC(=S)NNC(=O)c1ccc2c(c1)OCO2 | 0 | 0 | 0 | 34.8 | 0 | 0
SMILES | DNA FID counter | Rce1 inh | Kir21 block | PfM18AAP inh-1 | PfM18AAP inh-2 | CTSL1 counter
O=C(CSc1ncn[nH]1)c1cccc([N+](=O)[O-])c1 | 0 | - | 0 | 43 | 38 | 0
CC1Cc2ccccc2N1C(=O)CCS(=O)(=O)c1ccc2c(c1)NC(=O)CS2 (configuration not stated) | 0 | 0 | 0 | 0 | - | -
NS(=O)(=O)c1ccc(Nc2nc(-c3ccc(O)cc3O)cs2)cc1 | 0 | - | 0 | 41 | 39 | 0
Cc1ccc(-c2nn[nH]n2)o1 | 0 | 0 | 0 | 76 | 54 | 0
Cc1cccc2sc(NNC(=O)C3=COCCO3)nc12 | 0 | 0 | 0 | 43.0 | 0 | 0
COc1ccccc1N(CC(=O)NCc1ccc2c(c1)OCO2)C(=O)CCC(=O)Nc1nccs1 | 0 | 0 | 0 | 0 | - | -
COc1ccccc1NC(=O)Nn1cnnc1 | 0 | 0 | 0 | 65 | 51 | 0
Cc1ccc(C)c(NC(=O)NNC(=O)c2cc3occc3[nH]2)c1 | 0 | 0 | 0 | 49 | 29 | 0
CN1c2ccsc2C(O)=C(C(=S)Nc2ccccc2)S1(=O)=O | 0 | 0 | 0 | 0 | - | -
NNC(=O)c1sccc1OCc1ccc(Cl)cc1Cl | 0 | 0 | 0 | 0 | - | -
O=C(O)c1cccc(NC(=S)N/N=C/c2cccc(O)c2)c1 | 0 | 0 | 0 | 50 | 0 | 0

Assay outcomes deposited in PubChem by several laboratories.
